From PubChem BioAssay (NCATS)
Results filed as inconclusive are left out. Where a call stands in place of a potency, no number is given. The source made the active and inactive calls. Calls follow the shape of the dose curve; as a rule, active = well fitted cell-killing curve with a large enough effect; inconclusive = small, poorly fitted or top-dose-only effect, or effect the other way; inactive = no such curve, though single readings can be large or run the other way.

Columns and labels:
[1] = Quantitative High-Throughput drug screen in 47 multiple myeloma cell lines against the NCATS MIPE library collection: OPM2_DSMZ cell viability assay (AID 1919872); also: nearly all actives have a fitted effect of over 30% in size
Summary of the method: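 Relative luminescence from CellTiter-Glo served as the viability signal, referenced to DMSO-treated (100%) and cell-free medium (0%) controls. Treatment lasted 48 hours at 37C with 500 cells per well.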

[2] = Quantitative High-Throughput drug screen in 47 multiple myeloma cell lines against the NCATS MIPE library collection: KMS11_JCRBsus cell viability assay (AID 1919873); also: nearly all actives have a fitted effect of over 50% in size
Summary of the method: (§1)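 Viability after 48 h drug exposure was measured as ATP-dependent luminescence. Cells, 500 per well, sat at 37 °C under 5% CO2; DMSO wells set 100%, media-only wells 0%.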

[3] = Quantitative High-Throughput drug screen in 47 multiple myeloma cell lines against the NCATS MIPE library collection: KMS28BM_JCRB cell viability assay (AID 1919874); also: nearly all actives have a fitted effect of over 35% in size
Summary of the method: as §1
Potency is read from the fitted curve at half-maximal effect.

SMILES | Potency [1] | Potency [2] | Potency [3]
O=C(NC(Cc1cc(=O)[nH]c2ccccc12)C(=O)O)c1ccc(Cl)cc1 (centres undefined) | inactive | inactive | inactive
N=C(N=C(N)N)N1CCOCC1 | inactive | inactive | inactive
CC(C)C[C@H](NC(=O)[C@H](Cc1ccccc1)NC(=O)c1cnccn1)B(O)O | 0.0264 µM (active) | 0.0083 µM (active) | 0.0132 µM (active)
O=C(CS(=O)Cc1ccco1)NCC=CCOc1cc(CN2CCCCC2)ccn1 (centres undefined) | inactive | inactive | inactive
O=c1c(O)c(-c2ccc(O)cc2O)oc2cc(O)cc(O)c12 | inactive | inactive | inactive
O=C(O)c1cn(-c2ccc(F)cc2)c2cc(N3CCNCC3)c(F)cc2c1=O | inactive | inactive | inactive
Nc1nc(Cl)nc2c1ncn2[C@H]1C[C@H](O)[C@@H](CO)O1 | inactive | 5.26 µM (active) | 4.18 µM (active)
C=CCc1cc(OC)c(O)c(C(=O)NCCO)c1 | inactive | inactive | inactive
Nc1ccc(S(N)(=O)=O)cc1 | inactive | inactive | inactive
C[C@H](Cn1cnc2c(N)ncnc21)OCP(=O)(O)O | inactive | inactive | inactive
COCCCN1CCC(NC(=O)c2cc(Cl)c(N)c3c2OCC3)CC1 | inactive | 23.5 µM (active) | 
CCCCN(CCCC)CCC(O)c1cc2c(Cl)cc(Cl)cc2c2cc(C(F)(F)F)ccc12 (centres undefined) | inactive | inactive | inactive
COc1ccc(C2(C#N)CCC(C(=O)O)CC2)cc1OC1CCCC1 (centres undefined) | inactive | inactive | inactive
C=C(c1ccc(C(=O)O)cc1)c1cc2c(cc1C)C(C)(C)CCC2(C)C | inactive | inactive | inactive
O=C(O)c1cccnc1Nc1cccc(C(F)(F)F)c1 | inactive | inactive | inactive
CC1=C(C(=O)O)N2C(=O)[C@@H](NC(=O)[C@H](N)C3=CCC=CC3)[C@H]2SC1 | inactive | inactive | inactive
O=C(O)c1cc(=O)c2c(OCC(O)COc3cccc4oc(C(=O)O)cc(=O)c34)cccc2o1 | inactive | inactive | inactive
CC1Cc2ccccc2N1NC(=O)c1ccc(Cl)c(S(N)(=O)=O)c1 (centres undefined) | inactive | inactive | 1.05 µM (active)
CCC1=C(C)CN(C(=O)NCCc2ccc(S(=O)(=O)NC(=O)NC3CCC(C)CC3)cc2)C1=O (centres undefined) | inactive | inactive | inactive
O=C(OC1C[C@H]2CC[C@@H](C1)[N+]21CCCC1)C(O)(c1ccccc1)c1ccccc1 (some centres undefined) | inactive | inactive | inactive

SMILES | Potency [1] | Potency [2] | Potency [3]
COC(=O)C1=C(C)NC(C)=C(C(=O)OCCCN2CCC(c3ccccc3)(c3ccccc3)CC2)C1c1cccc([N+](=O)[O-])c1 (centres undefined) | inactive | inactive | inactive
O=C1c2ccccc2-c2n[nH]c3cccc1c23 | inactive | inactive | 
O=C(O)c1cccc(-c2noc(-c3ccccc3F)n2)c1 | inactive | inactive | inactive
Cc1cc(=O)oc2cc(O)ccc12 | inactive | inactive | inactive
O=c1ccc2ccc(O)c(O)c2o1 | inactive | inactive | inactive
CCOc1cc(CC(=O)N[C@@H](CC(C)C)c2ccccc2N2CCCCC2)ccc1C(=O)O | inactive | inactive | inactive
O=C(c1ccccc1)c1ccc2n1CCC2C(=O)O (centres undefined) | inactive | 13.2 µM (active) | 23.5 µM (active)
Oc1ccc(OCc2ccccc2)cc1 | inactive | inactive | inactive
O=c1oc2cc(O)ccc2s1 | inactive | inactive | inactive
CCN(CC)C(=S)SSC(=S)N(CC)CC | 0.0418 µM (active) | 0.003 µM (active) | 0.0019 µM (active)
c1cnc2cc3c(cc2n1)C1CNCC3C1 | inactive | inactive | inactive
Oc1ccc2ccccc2c1SSc1c(O)ccc2ccccc12 | 20.9 µM (active) | 13.2 µM (active) | 23.5 µM (active)
Nc1ccn([C@@H]2O[C@H](CO)[C@@H](O)C2O)c(=O)n1 (some centres undefined) | inactive | 14.8 µM (active) | inactive
O=Nc1c(-c2c(O)[nH]c3cc(Br)ccc23)[nH]c2ccccc12 | 20.9 µM (active) | 3.72 µM (active) | 
CNC[C@H](O)c1ccc(O)c(O)c1 | 13.6 µM (active) | 19.1 µM (active) | 21.5 µM (active)
COCCCOc1ccnc(CS(=O)c2nc3ccccc3[nH]2)c1C (centres undefined) | inactive | inactive | inactive
CC1(C)CCC(C)(C)c2cc(NC(=O)c3ccc(C(=O)O)cc3)ccc21 | inactive | 4.18 µM (active) | inactive
CC(C)[N+]1(C)[C@@H]2CC[C@H]1CC(OC(=O)C(CO)c1ccccc1)C2 (some centres undefined) | inactive | 7.43 µM (active) | 8.33 µM (active)
Clc1ccc2c(N3CCN(CCCN4CCN(c5ccnc6cc(Cl)ccc56)CC4)CC3)ccnc2c1 | inactive | inactive | inactive
